Experimental findings from PubChem BioAssay (NCI) are described below.

The panel holds about 83,000 compounds, 20% with a hit somewhere; the sample as a whole holds those more often.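 Each cell line was grown in a 96-well plate and treated with one concentration of compound for 48 hours. Values below 10 were considered active.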 Values without a mark were called inactive. The source made the active and inactive calls.

The subject of the experiment is RPMI-8226 leukemia. Briefly: NCI-60 one-dose screen, 48 h (100 = growth as untreated, 0 = no growth, -100 = all killed). Particulars: 10 µM unless noted.
Turning to `CC1(C)CC[C@]2(C(=O)N3CCOCC3)CC[C@]3(C)C(=CC[C@@H]4[C@@]5(C)C/C(=C/c6ccncc6)C(=O)C(C)(C)[C@@H]5CC[C@]43C)[C@@H]2C1`, the growth is -33.5% (active).

As for `O=C(Nc1cccnc1Nc1ccc(Cl)cc1)c1cn(Cc2ccc(F)cc2)nn1`, the growth is 85%.

Take `C=C1C(=O)O[C@H]2[C@H]1CC/C(CNC(=O)c1cc3ccccc3[nH]1)=C\CC[C@@]1(C)O[C@@H]21`: the growth was -29% (active).

On to `C=CCN=C(N)SCCCCCCSC(N)=NCC=C`, for which the growth was 94%.

For the molecule `CNC(=O)c1c(NC(=O)c2ccc(C(C)(C)C)cc2)sc2c(CN(C)C)c(O)ccc12`, the growth was -28.1% (active).

As for `COc1ccc(C/C(C)=C(\c2ccc(O)cc2)c2ccc(OCCN3CCCC3)cc2)cc1`, the growth was 105%.

As for `S=c1ssnc1-c1cccs1`, the growth was 97.3%.

For `COc1cc(/C=C/c2cc(/C=C/c3ccc(O)c(OC)c3)n(C(=O)Nc3ccc(F)cc3)n2)ccc1O`, the growth was 3.32% (active).

`COc1cc2c3c(n(CCCCNCCCn4c5c(c6cc(OC)c(OC)cc6c4=O)C(=O)c4cc6c(cc4-5)OCO6)c(=O)c2cc1OC)-c1cc2c(cc1C3=O)OCO2`: the growth was 105%.

`COc1cc(-c2cc(-c3ccc(Nc4ncnc5cc(Cl)ccc45)cc3)nc(N3CCN(C)CC3)n2)cc(OC)c1OC`: the growth was 76.2%.

With `COc1cc(C(=O)/C=C/c2ccc(N3CCN(C)CC3)cc2)cc(OC)c1OC`, the growth is 107%.

For `Cc1ccc2[nH]c(=O)c3c(c2c1)OC(N)=C(C#N)C31C(=O)c2cccc3cccc1c23` (stereo not given), the growth is 97.8%.

For the molecule `Cn1c(=O)c2c(nc(NC3=NS(=O)(=O)c4ccccc43)n2Cc2ccccc2)n(C)c1=O`, the growth is 103%.

With `COc1ccc(C/C(C)=C(/c2ccc(OCCN3CCCCCC3)cc2)c2ccc(OC(=O)NCc3ccccc3)cc2)cc1`, the growth was 52.8%.

As for `Cn1cc(-c2csc(-c3cn(C(=O)OC(C)(C)C)c4ccccc34)n2)c2ccnc(Cl)c21`, the growth is 68.7%.

As for `CCN(C(=O)N1CCN(c2cc3c(cc2F)c(=O)c(C(=O)O)cn3C2CC2)CC1)c1nc(-c2ccc(C)cc2)cs1`, the growth is 14.8%.

Turning to `COC(=O)c1nc(-c2ccccc2)oc1S(=O)(=O)N1CCC(C(N)=O)CC1`, the growth was 41.3%.

For the molecule `CCCCSCC(=O)c1ccccc1`, the growth was 106%.

Take `Cc1ccc(Nc2nc(-c3ccc(F)cc3)c(C#N)c(=O)n2C)cc1`: the growth is 89.4%.

Turning to `COc1cccc(OC)c1Oc1c(-c2nc3ccccc3s2)c(C)nn1-c1ccccc1`, the growth is 57.6%.

For the molecule `Cc1ccccc1CNc1c2ccccc2nc2ccccc12`, the growth is -8.88% (active).

Consider `COc1ccc2nc3ccccc3c(NCc3ccc(F)cc3)c2c1`, for which the growth was -43% (active).

For `O=C1NC(=O)c2c1c1c3ccccc3[nH]c1c1oc3cc(Br)ccc3c21`, the growth was 63.1%.

As for `COc1ccc(-c2nnc(SCC(=O)Nc3ccc(/C(C)=N\O)cc3)n2-c2ccccc2)cc1OC`, the growth was 91.6%.

Regarding `CC1=CCC[C@@H]2C1(C)CC[C@H](C)[C@@]2(C)CC1=CC(=O)C(SC(C)(C)C)=CC1=O` (stereo not given in full), the growth was 64.7%.

For `CCn1cc(CNc2ccc(C(=O)Nc3cc4cc(OC)c(OC)cc4c(C)n3)cc2)c(C)n1`, the growth was -0.529% (active).

As for `CCCCN1C(=O)/C(=c2\sc3n(c2=O)NC2C(N=3)N(CC)C(=O)N2CC)c2ccccc21` (stereo not given), the growth was 60.2%.

For `NC(=O)c1c(NC(=O)c2ccc(Cl)cc2)sc2c1CCC(=O)C2`, the growth is -14.3% (active).

In the case of `CC1(C)CC[C@]2(C(=O)O)CC[C@]3(C)C(=CC[C@@H]4[C@@]5(C)C[C@@H](Cc6cn([C@@H]7O[C@H](CO)[C@@H](O)[C@H](O)[C@H]7O)nn6)[C@H](O)C(C)(C)[C@@H]5CC[C@]43C)[C@@H]2C1`, the growth was 103%.

`CCNCc1ccc(O)c2ncccc12`: the growth is 24.2%.

On to `CC(C)c1ccc(C(=O)Nc2sc3cc(O)ccc3c2C#N)cc1`, for which the growth is 21.2%.

Consider `CCOC(=O)c1c(NC(=O)CSc2n[nH]c3nc4ccccc4n23)sc(CC)c1C`, for which the growth was 107%.

Take `COc1cccc(/C=C/C(=O)c2cc3c(N)c(C(=O)Nc4cccc(Cl)c4C)sc3nc2C)c1`: the growth was -32.6% (active).

For the molecule `Cc1nn(-c2ccccc2)c(N2CCCCC2)c1/C=N/NC(=O)Cn1c(=O)sc2ccccc21`, the growth was 65%.

Turning to `COC(=O)Cc1nc(C#N)c(N(C)C)o1`, the growth was 102%.

Turning to `N=C(N)c1ccc(-c2ccc(-c3ccc(Cl)cc3Cl)s2)cc1F`, the growth is -36.4% (active).

With `C/C(C=O)=C\c1ccc2c(c1)OCO2`, the growth is 96.7%.

On to `Cc1ccc(/C=C(\C#N)C(=O)Nc2ncc(Cc3cc(Cl)ccc3Cl)s2)o1`, for which the growth was 49.3%.

For `C[C@@H]1CC[C@@]2(OC1)O[C@H]1C[C@H]3[C@@H]4CC=C5C[C@@H](O[C@@H]6O[C@H](CO)[C@@H](O[C@@H]7O[C@@H](CO)[C@H](O)[C@H]7O)[C@H](O)[C@H]6O[C@@H]6O[C@@H](C)[C@H](O)[C@@H](O)[C@H]6O)CC[C@]5(C)[C@H]4CC[C@]3(C)[C@H]1[C@@H]2C`, the growth was -60.1% (active).

In the case of `CCOC(=O)c1cn2ncnc(Oc3ccc(NC(=O)NC4CC4)c(F)c3)c2c1C`, the growth is 84.6%.
